# High-throughput results as filed in PubChem BioAssay.
# Tau fluor counter – counter-screen for tau fibril formation inhibitors; AID 1463; 280,000 compounds, 0.93% hits; tau K18 P301L Alexa594 fluorescence, heparin fibrillization; Potency, µM (highest dose often 57.7 µM), for inactives: top-dose activity change, negative = decrease; further: on the % scale 0 is the no-effect control and ±100 the full control effect; nearly all actives have a fitted effect of over 55% in size
#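 Human tau K18 P301L (15 uM unlabeled, 0.24 uM Alexa 594-labeled) in 100 mM sodium acetate pH 7 with 20 uM heparin, 6 hr at 37 C. ThT 30 uM added, 1 hr ambient; Alexa 594 FP and total fluorescence read at 555/632 nm.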
# Tau fibril ThT – blocks human tau fibril formation measured by thioflavin T. AID 1460. 270,000 compounds, 2.1% hits. recombinant tau K18 P301L, heparin-induced fibrillization, ThT fluorescence. Potency, µM (top dose mostly 57.4 µM), inactives show at the highest dose activity, negative = inhibition, actives largely listed as inhibitors. P10636; further: on the % scale 0 is the no-effect control and ±100 the full control effect; nearly all actives have a fitted effect of over 55% in size
# Target sequence (P10636 561-689 P618L limits assumed): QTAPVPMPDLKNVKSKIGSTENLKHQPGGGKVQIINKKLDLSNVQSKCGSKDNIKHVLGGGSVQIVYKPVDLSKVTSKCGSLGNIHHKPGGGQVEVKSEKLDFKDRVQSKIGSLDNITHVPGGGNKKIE
#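 Using a mix of unlabeled (15 uM) and Alexa 594-labeled (0.24 uM) tau K18 P301L, heparin-triggered fibrillization over 6 hr at 37 C was scored by ThT fluorescence.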
# HTT ATP protect – protects HTT-Q103 PC12 cells, measured by ATP. PC12 HTT-Q103 induced, cytoprotection, ATP luminescence, 40 h. Potency, µM (highest dose often 56.4 µM), inactives show cytoprotection (ATP increase), hits mostly activators. 230,000 compounds, 0.14% hits; further: % of control where 0% means no effect; nearly all actives have a fitted effect of over 45% in size
#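 ATP quantification (ATPlite) reports survival of PC12 cells in which tebufenozide, 100 nM final, switches on Htt exon 1 with 103 glutamines linked to GFP; compounds are titrated.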
# HttQ103 aggreg – reduces HttQ103-GFP aggregates in PC12 cells. PC12 HttQ103-GFP aggregates, Acumen cytometry, 40 h. Potency, µM (titrated, usually from 46.1 µM), without a hit: top-dose activity change, negative = inhibition, actives largely listed as inhibitors. 220,000 compounds, 1.1% hits. AID 1688; further: on the % scale 0 is the no-effect control and ±100 the full control effect; nearly all actives have a fitted effect of over 60% in size
#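 Compounds (qHTS titration) were added to PC12 cells expressing an ecdysone-driven HTT exon 1 Q103–GFP fusion after induction with 100 nM tebufenozide. Aggregate formation was measured as GFP objects in cell lysates.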
# Tau FP inhib – tau fibrillization inhibition (FP); 280,000 compounds, 0.39% hits; P10636; K18 P301L tau heparin fibrillization, Alexa594 FP, 6 h; Potency, µM (highest dose often 57.7 µM), for inactives: at the top dose activity, negative = inhibition, usual class: inhibitors; further: on the % scale 0 is the no-effect control and ±100 the full control effect; nearly all actives have a fitted effect of over 55% in size
#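 Quantitative HTS format: compounds meet 15 uM recombinant K18 P301L tau and Alexa 594-tau tracer in 100 mM sodium acetate pH 7; 20 uM heparin triggers fibrillization at 37 C over 6 hr; FP gives the signal.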
# * hit, by the source's call; ? = inconclusive; / = no result shown; [ ] = remark or other dose. In the library only some 3.7% were active in any assay of this set; here they are far more common. The call rests on the fitted dose curve; in most records, active means well fitted curve in the direction sought with a large enough effect; inconclusive means small, poorly fitted or top-dose-only effect, or another doubt; inactive means no such curve, though single readings can be large; an effect the other way counts as inactive or inconclusive. Potency means the concentration at half of the fitted maximal effect.
SMILES,Tau fluor counter,Tau fibril ThT,HTT ATP protect,HttQ103 aggreg,Tau FP inhib
Cc1ccc(-n2c(C)cc(C(=O)CSc3nncs3)c2C)cc1,-13%,?,-114%,10µM*,3%
CCOc1cc(CNc2ccc3[nH]c(=O)[nH]c3c2)ccc1OCC(=O)NC(C)(C)C,?,13µM*,1%[0.074 µM],1%,?
CCOC(=O)N1CCC2(CC1)OC(=O)C(C)=C2C(=O)NCc1cccc(F)c1,-4%,-1%,/,/,-4%
Cc1ccc(-c2noc(CNC(=O)c3ccc(Br)o3)n2)cc1,?,-16%,/,/,-19%
CC(C)CCNC(=O)c1nn(C)c2c1CSc1ccccc1-2,0%,2%,/,/,-4%
N#C/C(=C/c1ccc(-c2ccccc2[N+](=O)[O-])o1)C(N)=O,-5%,-5%,/,13%,-6%
COc1ccc(-[n+]2c(C)cc(/C=C3\Sc4ccccc4N3C)cc2C)cc1,-12%,?,/,1.1µM*,0%
CC1C/C(=C/c2cccn2C)C(=O)/C(=C/c2cccn2C)C1 (stereo unspecified),?,?,22%,-33%,-15%
CCCC(=O)Oc1c(Sc2ccc(Cl)cc2)c(C)nn1-c1ccccc1,-28%,?,/,/,-24%
CCOc1ccc(C(=O)Nc2ccc(N3CCCC3)cc2)cc1,?,8.9µM*,-24%[10 µM],6%,6%
Cc1c(C(=O)Nc2ccc(OC(F)(F)F)cc2)sc2nc3n(c(=O)c12)CCC3,-20%,?,-55%,-16%,-7%
O=C(O)C1=C(CSc2nnnn2CS(=O)(=O)O)CS[C@@H]2[C@H](NC(=O)[C@H](O)c3ccccc3)C(=O)N12,/,/,2%,19%,/
Oc1cc(OCc2ccccc2)ccc1-c1[nH]ncc1-c1ccccc1,10µM*[quencher],-13%,33%[10 µM],0%[9.22 µM],25µM*
COc1ccc(Nc2nc(-c3ccccc3)nc3ccccc23)c(OC)c1,25µM*[quencher],?,11%[10 µM],-17%,8%
Cc1cc(N=Nc2ccc(C)c(N=Nc3cc(C)c(N)cc3N)c2)c(N)cc1N,16µM*[quencher],4µM*,-26%[10 µM],-13%[9.22 µM],-4%
Cc1cc(=O)c2c(O)c3c(O)cc(O)c4c5c(O)cc(O)c6c(O)c7c(=O)cc(C)c8c1c2c(c34)c(c65)c78,4.5µM*[quencher],14µM*,-96%,/,?
Cc1ccc(-n2nc(C)c3c2OC(N)=C(C#N)C3c2ccc(C)o2)cc1 (stereo unspecified),?,5µM*,17%[10 µM],17%,?
COc1ccc2c(c1)C(=O)[C@@H](OC(=O)NCCOc1ccccc1)[C@H](c1ccc(OC)c(Br)c1)O2,-15%,-6%,24%,/,-10%
COC(=O)N1[C@H]2CC[C@@]3(C)C=C(C)O[C@]1(C)C3c1ccccc12,-8%,-4%,-10%,/,-1%
Cc1ccc(C(=O)N/N=C\c2ccc(-c3ccc([N+](=O)[O-])cc3)o2)cn1,-29%,3.2µM*,-5%[10 µM],-5%[9.22 µM],6%
COc1ccc2[nH]cc(CCn3ccc(O)c(C/C=C/c4ccccc4)c3=O)c2c1,25µM*[quencher],?,-53%,?,?
O=C(NN=C1c2ccccc2-c2ccccc21)c1ccccc1,-22%,22µM*,-9%,-2%,?
CCCS(=O)(=O)N1CCC(C(=O)N2CCN(C(=O)OCC)CC2)CC1,-5%,-8%,15%[10 µM],5%,2%
Cn1nc(C(=O)N2CCN(c3ccc(F)cc3)CC2)c2c1-c1ccccc1SC2,7.1µM*[quencher],-11%,/,/,-6%
Cc1ccc(CNC(=O)c2ccc3nc(SCc4ccc(F)cc4)[nH]c3c2)cc1,?,3%,/,/,22µM*
SMILES,Tau fluor counter,Tau fibril ThT,HTT ATP protect,HttQ103 aggreg,Tau FP inhib
CCOC(=O)C1=C(C)N(c2ccc(OC)cc2)C(=O)/C1=C\c1cccs1,-16%,?,/,15%,?
c1cncc(-c2cncnc2NC2CCNCC2)c1,/,/,15%,/,/
O=C(Nc1csc([N+](=O)[O-])c1)Nc1ccccc1Cl,25µM*[quencher],/,9%[10 µM],31%[9.22 µM],0%
CCn1c(CCCc2nc3c([nH]2)c(=O)n(C)c(=O)n3C)nc2c1c(=O)n(C)c(=O)n2C,/,/,-4%[10 µM],/,/
COC(=O)c1ccc(-c2nc(O)c(C)s2)cc1,-6%,13µM*,-23%,12%[9.22 µM],?
Cc1csc2nc(-c3ccc(NS(=O)(=O)c4cc(F)ccc4F)cc3)cn12,-29%,-15%,/,/,13%
Cc1ccccc1-c1nc2scc(CCNC(=O)c3ccco3)n2n1,-1%,-1%,/,/,-6%
COc1cccc(NC(=O)CSc2nc3ccc(NC(=O)c4cccs4)cc3s2)c1,7.1µM*[quencher],0%,/,/,7.9µM*
COc1ccc(CCN2C(=O)C3C4C=CC(C3C2=O)C2C(=O)N(CCc3ccc(OC)c(OC)c3)C(=O)C42)cc1OC (stereo unspecified),-8%,-8%,-57%[10 µM],10µM*,-3%
Cc1ccc(NC(=O)Cn2c(=O)n(CCC(=O)NCc3ccccc3Cl)c(=O)c3ccccc32)cc1,-4%,11%,/,/,?
CC(=O)O[C@@H]1CC[C@]2(C)[C@H]3CC[C@]4(C)[C@H](C[C@H]5CCCC[C@@]54C(C)=O)[C@@H]3CC(=O)[C@@]2(O)C1,/,/,7%,/,/
CN[C@]1(C)[C@@H]2CC[C@@H](C2)C1(C)C,/,/,-1%[1.9 µM],/,/
COc1ccccc1-c1cn[nH]c1-c1ccc(OCc2ccccc2F)cc1O,10µM*[quencher],-18%,20%[10 µM],6%[9.22 µM],?
COc1cc(C(=O)O[C@@H]2CC(C)=CC[C@@]3(C)CC[C@](O)(C(C)C)[C@H]23)ccc1O,/,/,19%,/,/
COc1ccc(-c2cn3cccnc3n2)cc1NC(=O)c1cc(C)cc(C)c1,-17%,-19%,/,/,0%
Cc1cccc(N2CCN(C(=O)c3ccc(NS(=O)(=O)c4c(C)noc4C)cc3)CC2)c1C,-17%,?,8%[10 µM],20µM*,0%
C1=CC2c3ccccc3NC(c3ccncc3)C2C1 (stereo unspecified),?,22µM*,-17%[10 µM],23%,?
CCOC(=O)C1=C(C)N(c2ccc(OC)cc2)C(=O)/C1=C\c1ccc(O)c(OCC)c1,?,25µM*,-3%[10 µM],20%[9.22 µM],?
COC(=O)c1ccc(-n2nnc(-c3nc(-c4ccc5c(c4)OCO5)no3)c2C)cc1,-11%,?,/,/,-4%
COc1cc(/C=C2/CC/C(=C/c3ccc(O)c(OC)c3)C2=O)ccc1O,-22%,0.89µM*,1%[10 µM],-2%[9.22 µM],?
COc1ccc(NC(=O)c2ccc3c(c2)NC(=O)CS3)cc1S(=O)(=O)Nc1ccc(Br)cc1,?,1%,-132%,18µM*,28µM*
Cc1ccc(C)c(N2CCN(S(=O)(=O)c3cn(C)c(C)n3)CC2)c1,3%,2%,/,/,5%
COc1ccc(CN2C(=O)/C(=C/c3ccc(-c4ccc(Cl)c(C(=O)O)c4)o3)SC2=S)cc1,-4%,?,-22%,7%,-4%
